Assay outcomes as filed in PubChem BioAssay.
This is a sample that favours compounds with a hit; in the whole collection about 0.35% have one here.
Anesthetic bind: candidate novel general anesthetic via apoferritin binding | Potency, µM (series often up to 77.5 µM), for inactives: top-dose activity change, negative = displacement, actives largely listed as inhibitors | hit rate 0.074% among 350,000 | apoferritin/1-aminoanthracene competitive binding, fluorescence; also: potency is read from the fitted curve at half-maximal effect; % is scaled to controls: 0 for no effect and ±100 for the full control effect; nearly all actives have a fitted effect of over 20% in size
Target sequence (P02791 2-175 limits assumed): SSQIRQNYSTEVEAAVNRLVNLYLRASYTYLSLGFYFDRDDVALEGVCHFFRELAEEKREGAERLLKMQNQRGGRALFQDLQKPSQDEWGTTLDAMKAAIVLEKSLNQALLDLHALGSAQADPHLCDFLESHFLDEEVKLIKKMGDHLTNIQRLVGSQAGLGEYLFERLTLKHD
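Concentration-response curves derived by four-parameter Hill fitting of normalized fluorescence, where compounds displaced 1-AMA from 10 uM horse apoferritin following a brief 10 min room-temperature incubation; propofol titration acted as positive control.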
RGS4 inh: human RGS4 inhibition | P49798 | Transcreener GDP fluorescence polarization, RGS4-accelerated GTP hydrolysis | Potency, µM (titrated, usually from 114 µM), for inactives: top-dose activity change, negative = inhibition, actives largely listed as inhibitors | hit rate 0.039% among 390,000; also: potency is read from the fitted curve at half-maximal effect; % is scaled to controls: 0 for no effect and ±100 for the full control effect; nearly all actives have a fitted effect of over 75% in size
Target sequence (P49798 whole entry, looked up): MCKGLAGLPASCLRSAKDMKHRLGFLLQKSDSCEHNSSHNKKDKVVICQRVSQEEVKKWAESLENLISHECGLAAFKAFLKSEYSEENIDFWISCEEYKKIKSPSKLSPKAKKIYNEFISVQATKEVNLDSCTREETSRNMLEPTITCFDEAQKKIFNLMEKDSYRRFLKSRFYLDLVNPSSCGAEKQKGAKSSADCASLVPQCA
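MLSMR compounds (23 nl, pin-transferred) preincubated 10 min at room temperature with a 500nM (2x) first reagent, then RGS4 at 900nM (2x) plus Transcreener GDP mix added; fluorescence polarization (620/688 nm) read before and after 90 min at 30 °C.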
A-T KAP1 phos: potential ataxia-telangiectasia treatments restoring KAP-1 phosphorylation | F2112 A-T fibroblasts, KAP-1 phosphorylation AlphaLISA; neocarzinostatin DNA damage 30 min before lysis | hit rate 0.19% among 320,000 | Potency, µM (top dose mostly 57.5 µM), without a hit: top-dose activation, hits mostly activators; also: potency is read from the fitted curve at half-maximal effect; % of control where 0% means no effect; nearly all actives have a fitted effect of over 45% in size
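ATM-like activity read as KAP-1 phosphorylation via AlphaLISA donor/acceptor antibody pairs after lysis and 6 hr at 25C. Cells were ATM-null patient fibroblasts (F2112, hTERT), dosed 60 min, then exposed to the DSB inducer NCS for 30 min.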
LDHA inh: LDHA (human) enzyme inhibition | purified LDHA, NADH/diaphorase-resazurin fluorescence; stronger effect = lower value | hit rate 0.15% among 480,000 | P00338 | activity change, % (values are at about 110 or 230 µM); in the data active = activity change below about -30%; inconclusive = mostly about -25% to -30%;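 also: plate controls were DMSO wells for no effect and wells without enzyme for full effect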
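LDH5 2 nM; NADH 0.06 mM, pyruvate 0.2 mM; 200 mM Tris pH 7.4, EDTA, Tween-20; 5 min RT. Detection: diaphorase 0.133 mg/mL + resazurin 37 µM, fluorescence ex540/em590 at 0 and 20 min; normalized to enzyme-free and DMSO wells.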
Active calls of the source: *; ? = inconclusive; . = no result shown; ! = not active in a repeat; [ ] = another dose, or the depositor's remark. Unless noted, calls follow the shape of the dose curve; as a rule, active = well fitted curve in the direction sought with a large enough effect; inconclusive = small, poorly fitted or top-dose-only effect, or another doubt; inactive = no such curve, though single readings can be large; an effect the other way counts as inactive or inconclusive.

SMILES	Anesthetic bind	RGS4 inh	A-T KAP1 phos	LDHA inh
O=c1c2[nH]c3ccc(Cl)cc3c2ncn1CCN1CCCCC1	-4%	4%	28µM*	2
On1c(-c2ccccc2Cl)nc2ccccc21	-9%	8%	1%	-11
CCCNC(=O)C1CC(c2cccc(F)c2)=NO1 (stereo not drawn)	7%	10%	10%	-10
Cc1ccc2nc(/C(C#N)=C/c3ccco3)[nH]c2c1	.	.	.	7
COc1ccc(C(=O)COC(=O)CCC(=O)c2ccc3c(c2)OCCO3)cc1	.	.	.	12
O=C(/C=C/c1cccs1)N1CCC2(CC1)Oc1ccc(F)cc1C(=O)C21CC(c2ccccc2)=NO1 (stereo not drawn)	3%	16%	3.2µM*	-7
Clc1cccc(CN2CCN(Cc3ccco3)CC2)c1	2%	6%	-2%	-21
Cc1ccc2c(CN(C)CCOc3ccc(F)cc3)cc(=O)oc2c1	.	.	.	-33*
N#Cc1ccc(NCCNc2cccc3ccccc23)nc1	.	.	.	74
O=C(CSc1nnc(C2CC2)n1C1CC1)c1ccc(F)cc1	.	21%	0%	-1
COCCNC(=O)C(=O)N1CCN(c2nc(C(C)C)c3c(c2C#N)CCCC3)CC1	.	.	.	1
CCCCC/C=C\C/C=C\CCCCCCCC(=O)O[C@@H](CO)COC(=O)CCCCCCCCCCCCCCCCC	-11%	2.7µM*	.	.
C=C1C2(C(=O)Nc3nccs3)CCC(C2)C1(C)C (stereo not drawn)	7.9µM*	-11%	-14%	-5
C=CCn1c2ccccc2c(=O)c2cc(C#CC3(O)CCCCC3)ccc21	54%	-7%	25µM*	0
CN1CCc2cc(Cl)c(O)cc2[C@@H](c2ccccc2)C1	0%	3µM*!	.	-3
O=C(/C=C/c1cccc(O)c1)c1cccc(Br)c1	.	.	.	1
CCCOC(=O)c1cc(NC(=O)c2cc(Br)ccc2OC)ccc1N1CCOCC1	.	.	.	-6
OC(c1cc(C(F)(F)F)nc2c(C(F)(F)F)cccc12)C1CCCCN1 (stereo not drawn)	-10%	-1%	-8%	1
O=C1CC(=O)N(Cc2ccco2)C(=S)N1	-4%	?	-1%	-36*
COc1ccccc1-c1cn(-c2ccccc2)c(=S)[nH]1	-6%	-33%	28%	0
CCS(=O)(=O)N(Cc1ccc(Cl)c(Cl)c1)c1c(C)n(C)n(-c2ccccc2)c1=O	.	.	.	6
O=C(C1CCCN(Cc2ccc(F)cc2)C1)N1CCCCC1 (stereo not drawn)	-5%	30%	26%	-19
CCOc1ccc2nc(S(=O)(=O)NC(=O)C3(C)CCN3C(=O)c3cc(C)n(C)n3)sc2c1 (stereo not drawn)	.	.	.	-67*
Cc1n[nH]c(=O)c2c(NC(=O)CSc3nnc(C4CC4)n3-c3ccccc3)oc(C)c12	.	.	.	15
O=c1c2ccccc2nnn1Cc1ccccc1Cl	14µM*	20%	-6%	-6
SMILES	Anesthetic bind	RGS4 inh	A-T KAP1 phos	LDHA inh
CCCCC(=O)N(C)c1c(CC)nc2c(OCC(=O)N3CCOCC3)cccn12	.	.	.	-37*
c1ccc(C2CC(c3cccs3)=NN2c2ccccc2)cc1 (stereo not drawn)	22%	-3%	20µM*	-1
C[C@@H]1CN([C@@H](C)CO)C(=O)CCCn2cc(nn2)CO[C@H]1CN(C)S(=O)(=O)c1cccc(F)c1	.	.	.	-2
CNc1nnc(SCc2coc(-c3ccccc3)n2)s1	.	.	.	13
O=C(Nc1cccc(Cl)c1)Nc1nnc([C@H]2C[C@H](O)[C@@H](CO)O2)s1	.	.	.	-30*
O=C(Nc1nnc(-c2cccs2)o1)c1cccc(Oc2ccccc2)c1	-17%	6%	8%	-33*
CCCN1CCc2nc(N)c(C#N)c(-c3cc(OC)c(OC)c(OC)c3)c2C1	.	.	.	1
Nc1ccc2nc(-c3ccc(-c4nc5ccc(N)cc5[nH]4)cc3)[nH]c2c1	105%	?	12%	-10
CN1/C(=C\C=C2/C(=O)Oc3ccccc3C2=O)C(C)(C)c2ccccc21	-5%	?	-3%	-50*
COc1cccc(-c2nc(CS(=O)(=O)CC(=O)NCc3cccnc3)c(C)o2)c1	.	.	.	-34*
COc1cc(NS(=O)(=O)c2ccc(C)cc2C)cc2sc(NC(=O)c3ccccc3)nc12	.	.	.	-11
C[n+]1cccc(Br)c1	.	.	.	1
COc1cc(/C=C2/SC(=S)NC2=O)ccc1OS(=O)(=O)c1ccc(C)cc1	-24%	?	2%	-34*
Oc1ccc(-c2nc(-c3cc(F)ccc3F)cs2)cc1	.	.	.	16
CC1(C(=O)Nc2cccc(C(F)(F)F)c2)Cc2ccccc2C(=O)O1 (stereo not drawn)	16µM*	-7%	.	1
Cc1c(C(=O)NNC(=O)Nc2ccc([N+](=O)[O-])cc2)oc2ccccc12	?	12%	-3%	-44*
COc1cccc(NC(=O)CN(CCc2ccccc2)S(=O)(=O)c2ccc(Cl)cc2)c1	2%	1%	.	-59*
O=C(Cn1nc(-c2ccc(Cl)cc2)ccc1=O)NCCc1ccccc1	7.9µM*	2%	.	3
Nc1sccc1C(=O)NCc1ccncc1	.	.	.	21
OC(c1cc(-c2ccc(C(F)(F)F)cc2)nc(C(F)(F)F)c1)C1CCCCN1 (stereo not drawn)	-8%	21%	40µM*	4
Nc1nnc(CC(=O)N/N=C/c2cccc([N+](=O)[O-])c2)s1	-16%	-25%	-3%	1
N#CCSc1sc(=S)sc1SCC#N	.	.	.	6
CCc1ccc(-c2c(C)sc(N)c2C#N)cc1	.	.	.	-4
Clc1cccc(/C=N/Nc2ccc(Cl)c(Cl)c2)c1	.	.	.	8
c1ccc2c(c1)Oc1cccc3cccc-2c13	79%	-5%	10µM*	2
SMILES	Anesthetic bind	RGS4 inh	A-T KAP1 phos	LDHA inh
O=C(O)C1=CC(=C(c2ccc(O)c(C(=O)O)c2)c2ccc(O)c(C(=O)O)c2)C=CC1=O	.	11µM*	25%	-75*
Cc1ccc(/C=C/C(=O)c2c(C)nc3ccc(Br)cc3c2-c2ccccc2)o1	.	.	.	11
N#CNC(=O)c1ccc(-n2cccc2/C=C2\NC(=O)N(CC(=O)Nc3ccc(Cl)cc3)C2=O)cc1	.	.	.	-5
COc1ccccc1-n1[nH]c(C)c(Cc2ccc(Cl)cc2)c1=O	.	.	.	5
CN1C(=O)CSc2ccc(NC(=O)NCCC3=CCCCC3)cc21	22µM*	-23%	.	1
CCOc1ccccc1CN1CCCCCC1c1sccc1C (stereo not drawn)	.	.	.	-31*
COc1ccc2sc(-c3ccc(SC)cc3)c(C#CCO)c2c1	.	-24%	12%	-2
O=C(C1CCCN(Cc2cccnc2)C1)N1CCCCC1 (stereo not drawn)	-7%	-16%	-1%	-36*
O=C(Nc1cccc(Cl)c1)N1CCCC1	-12%	-106%[56.9 µM]	4%	-4
COC(=O)[C@@H]1C[C@@]2(O)[C@@H](O)[C@@H](O)[C@@H](O)C[C@H]2N1Cc1ccc(Cl)cc1	-5%	-1%	40µM*	-3
CN(C)S(=O)(=O)c1cccc(C(=O)N=C2N=C3C=CC(Cl)=CN3Cc3ccccc32)c1	-4%	7%	0.71µM*	-2
